Common to all, as to assay: Cytotoxic Profiling of Annotated Libraries Using Quantitative High-Throughput Screening (AID 1296008); note: nearly all actives have a fitted effect of over 60% in size
What all share (conditions): Five cell lines viability, CellTiter-Glo ATP luminescence, 48-72 h; max response: active compounds read low

The subject of one assay is CRL-7250. A digest of the protocol: (§1)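 Cytotoxicity was measured as CellTiter-Glo ATP luminescence, read after 10 min at room temperature. Compound treatment of the cells lasted 48 or 72 hr at 37 degrees Celsius in a qHTS format.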
Another assay has as its system HEK293. Put shortly: as §1
The test system of another assay is HaCat. Put shortly: as §1
For the next assay, the system named is KB-3-1. Put shortly: as §1
A further assay relates to NIH3T3. A digest of the protocol:
as §1

Records with an inconclusive call do not appear. A number with no mark means an inactive call. The source made the active and inactive calls. Calls come from the whole dose curve; as a rule, active = well fitted inhibition curve with a large enough effect; inconclusive = small, poorly fitted or top-dose-only effect; inactive = flat fitted curve, though single readings scatter.
% is set by controls: 0 for no effect and ±100 for the full control effect; potency is the fitted concentration of half-maximal effect.

Take `Cc1cc(O[C@@H]2O[C@H](COC(=O)CC(=O)O)[C@@H](O)[C@H](O)[C@H]2O)c(C(C)C)cc1O`: the max response with CRL-7250 is 0.0068%; in the assay with HEK293 it was -1.41%; in the assay on HaCat it was 0.109%; in the assay on KB-3-1, -13.3%. The compound was classed as inactive in the assay on NIH3T3.

For the compound `CN1CCN(C2=Nc3ccccc3Nc3ccc(O)cc32)CC1`, the max response in the assay with CRL-7250 was 2.24%; in the assay on HEK293, -1.86%; with NIH3T3, 4.15%. The call in the assay on HaCat and with KB-3-1 was inactive.

Regarding `CC1(C)CC[C@]2(C(=O)O[C@@H]3O[C@H](CO[C@@H]4O[C@H](CO[C@@H]5O[C@H](CO)[C@H](O)[C@H](O)[C@H]5O)[C@@H](O)[C@H](O)[C@H]4O)[C@@H](O)[C@H](O[C@@H]4O[C@H](CO)[C@@H](O)[C@H](O)[C@H]4O)[C@H]3O)[C@H](O)C[C@]3(C)C(=CCC4[C@@]5(C)CC[C@H](O[C@@H]6OC[C@@H](O)[C@H](O)[C@H]6O)[C@@](C)(C(=O)O)C5CC[C@]43C)[C@@H]2C1` (stereo partly drawn), the max response in the assay on CRL-7250 was 2.11%; with HEK293, -1.97%. Moreover, the outcome in the assay with HaCat, in the assay with KB-3-1 and in the assay on NIH3T3 was inactive.

For `COCC1OC(n2cnc3c(=O)[nH]cnc32)C(O)C1O` (stereo not drawn), the compound was classed as inactive in the assay with CRL-7250 and in the assay on HaCat. The max response in the assay with HEK293 was -3.16%; in the assay on KB-3-1, 2.47%; in the assay on NIH3T3, -2.27%.

Consider `O=C(OCC1=CC(Cl)C(O)C(OC(=O)c2ccccc2)C1O)c1ccccc1` (stereo not drawn), for which the max response was 2.93% in the assay with CRL-7250, -7.58% in the assay on HEK293 and 1.71% in the assay on NIH3T3. Moreover, the compound was called inactive with HaCat and in the assay on KB-3-1.

Consider `CCC/C=C/C=C/C1CC(O)C(O)C(=O)C1CO` (stereo not drawn), for which the outcome in the assay on CRL-7250, in the assay on HaCat, in the assay on KB-3-1 and in the assay with NIH3T3 was inactive. In addition, the max response with HEK293 is -5.36%.

In the case of `Cc1cc(Cn2cnc3c2CC(C(=O)O)N(C(=O)C(c2ccccc2)c2ccccc2)C3)ccc1N(C)C` (stereo not drawn), the result in the assay on CRL-7250 and with HaCat was inactive. The max response in the assay with HEK293 was -1.68%; in the assay with KB-3-1 it was 5.82%; with NIH3T3 it was 1.33%.

Take `Cn1nccc1-c1ccccc1Oc1ccc(S(=O)(=O)Nc2nccs2)cc1C#N`: the result in the assay with CRL-7250 and with HEK293 was inactive. The max response is -17.4% in the assay on HaCat, 2.49% with KB-3-1 and 0.589% with NIH3T3.

`C[C@@H](CC[C@@H]1[C@@]2(C)CCCC(C)(C)C2CC[C@@]1(C)O)CC(=O)O` (stereo partly drawn): the outcome in the assay with CRL-7250, in the assay with HaCat and in the assay on KB-3-1 was inactive. Further, the max response is -2.2% in the assay with HEK293 and 0.858% with NIH3T3.

As for `C[C@@H]1C[C@H]2OC(=O)[C@@]3(C)CCC[C@](C)(C23)[C@@]1(O)CCC1=CC(=O)OC1O` (stereo partly drawn), the call in the assay with CRL-7250, with KB-3-1 and with NIH3T3 was inactive. Besides, the max response with HEK293 was -8.41%; with HaCat, 3.15%.

Consider `NC[C@H]1CCC[C@@H](CNC(=O)[C@@H](Cc2c[nH]c3ccccc23)NC(=O)N2CCC3(C=Cc4ccccc43)CC2)C1`, for which the max response in the assay on CRL-7250 was 0.396%; in the assay with HEK293, -6.44%; in the assay with NIH3T3 it was -1.79%. The result in the assay with HaCat and with KB-3-1 was inactive.

Consider `Cc1nnc(-c2ccc3occ(-c4ccc(S(C)=O)cc4)c3c2)o1` (stereo not drawn), for which the compound was classed as inactive in the assay on CRL-7250, in the assay on KB-3-1 and in the assay with NIH3T3. Besides, the max response was -3.27% in the assay with HEK293 and -2.4% in the assay on HaCat.

For `C/C=C(\C)C1C(C)=CC2CCC(OS(=O)(=O)O)C(C)C2C1/C=C/C=C/C(=O)O` (stereo not drawn), the outcome in the assay on CRL-7250 and in the assay with HEK293 was inactive. For the same compound, the figures for the max response with HaCat, in the assay on KB-3-1 and in the assay with NIH3T3 were -12.6%, 7.13% and -0.702%, respectively.

Take `C[C@@H]1O[C@@H](O[C@H]2[C@@H]3C=CO[C@@H](O[C@@H]4O[C@H](CO)[C@@H](O)[C@H](O)[C@H]4O)[C@@H]3[C@@]3(CO)O[C@@H]23)[C@H](O)[C@H](OC(=O)/C=C/c2ccc(O)c(O)c2)[C@H]1O`: the max response in the assay on CRL-7250 was 2.8%; in the assay on HEK293, 1.13%; in the assay with KB-3-1 it was -0.915%. Also, the outcome with HaCat and in the assay on NIH3T3 was inactive.

As for `CC(C)C1CCC(C(=O)N[C@@H](Cc2ccccc2)C(=O)O)CC1` (stereo partly drawn), the compound was classed as inactive in the assay with CRL-7250, in the assay on HaCat, with KB-3-1 and in the assay with NIH3T3. Besides, the max response in the assay on HEK293 was 3.42%.

Consider `CC1=C2C(=O)C=C(CO)C2[C@H]2OC(=O)[C@H](C)[C@@H]2[C@@H](OC(=O)Cc2ccc(O)cc2)C1` (stereo partly drawn), for which the compound was classed as inactive in the assay with CRL-7250, in the assay on KB-3-1 and in the assay on NIH3T3. The max response in the assay with HEK293 is -2.2%; in the assay with HaCat, 3.29%.

`OC[C@H]1O[C@@H](OCc2ccccc2)[C@H](O)[C@@H](O)[C@@H]1O`: the max response in the assay on CRL-7250 was 0.468%; in the assay on HEK293 it was -5.26%; with KB-3-1, 1.59%. Besides, the outcome in the assay with HaCat and in the assay with NIH3T3 was inactive.

On to `CC(=O)NCC1CN(c2ccc(-c3ccc(CNCc4cn[nH]n4)cc3)c(F)c2)C(=O)O1` (stereo not drawn), for which the max response was 0.231% in the assay on CRL-7250, 1.71% in the assay on HaCat and -15.8% in the assay on KB-3-1. In addition, in the assay on HEK293, the Potency was 1300 nM (active). The result in the assay with NIH3T3 was inactive.

`CC(=O)OC1C(O)C(C)(O)C(/C=C/C(=O)O)C2(C)CCCC(C)(C)C12` (stereo not drawn): the max response in the assay with CRL-7250 is 4.11%; in the assay with KB-3-1, 6.25%. Also, the outcome in the assay on HaCat and with NIH3T3 was inactive.

`C=CC(C)(O)C1CC2C3(C)CCCC(C)(C)C3C(O)C(O)C2(C)O1` (stereo not drawn): the max response was -10.8% in the assay on CRL-7250 and -13.6% in the assay on NIH3T3. The call in the assay on HaCat and in the assay on KB-3-1 was inactive.

The values above are taken from PubChem BioAssay (NCATS).
